Screening results as filed in PubChem.
Hits are enriched below; roughly 4.6% of the tested compounds scored in any of these assays.
D1 antag: blocks dopamine activation of the human D1 receptor | AID 504652 | activity change, negative = inhibition, % at 10 µM | HEK293 TREx D1 cells, calcium flux, dopamine EC80; hits give low values | hit rate 3.2% among 360,000 | P21728; in the data active = activity change below about -30%; also: % is scaled to controls: 0 for no effect and ±100 for the full control effect
Target sequence (P21728 whole entry, looked up): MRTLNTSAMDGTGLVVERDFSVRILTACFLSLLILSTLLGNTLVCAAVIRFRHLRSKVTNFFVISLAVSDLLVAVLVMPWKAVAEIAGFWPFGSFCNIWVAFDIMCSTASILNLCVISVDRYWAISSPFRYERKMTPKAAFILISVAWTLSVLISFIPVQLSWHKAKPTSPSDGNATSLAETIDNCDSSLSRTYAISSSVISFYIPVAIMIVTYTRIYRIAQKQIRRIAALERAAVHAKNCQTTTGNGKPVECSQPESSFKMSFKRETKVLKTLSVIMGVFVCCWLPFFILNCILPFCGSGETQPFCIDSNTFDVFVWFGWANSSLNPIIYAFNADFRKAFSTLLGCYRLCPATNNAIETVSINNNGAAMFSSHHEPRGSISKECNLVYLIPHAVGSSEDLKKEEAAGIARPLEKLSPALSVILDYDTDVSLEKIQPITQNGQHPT
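Allosteric or orthosteric antagonism assessed as attenuation of the calcium response to EC80 dopamine, added 180 s after compound, in induced HEK293 Trex D1 cells loaded with no-wash calcium dye.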
TRHR ag: TRH receptor (human) agonism | hit rate 0.18% among 360,000 | P34981 | TRHR cells, calcium flux fluo-8, FDSS agonist mode | activation, % at 2 µM | AID 493084; also: 0% is about no effect
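Steps: seed TRHR cells overnight; add fluo-8 no-wash Ca dye, RT 30 min–1.5 h; record 10 s baseline; pin-transfer compounds; monitor fluorescence 1 cycle/s for the agonist window. Calcium increases flag candidate agonists.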
TRHR PAM: allosterically enhances the human TRH receptor | hit rate 0.66% among 360,000 | enhancement, % at 2 µM | TRHR cells, fluo-8 calcium fluorescence, EC20 TRH enhancement | P34981; in the data active = enhancement above about 30%; also: 0% is about no effect
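Enhancer read-out: after compound pinning and an initial kinetic agonist-mode read, an EC20 of TRH (10 nM final) was injected and fluo-8 calcium signal (Ex 480/Em 530) followed at 1 s/cycle for 100 cycles in TRHR-expressing cells.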
D1 ag: agonists of human D1 dopamine receptor. P21728. HEK293 T-REx D1 cells, calcium flux, agonist mode. activation, % at 2 µM. hit rate 1% among 360,000. AID 504660; also: 0% is about no effect
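Tetracycline-induced HEK293 TREx D1 cells, force-coupled to calcium signalling, were dye-loaded with a no-wash calcium kit. Compound was pin-added after a 10 s baseline. Fluorescence was read kinetically at 1 cycle/s for 180 s, with calcium rises flagged as agonism.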
D1 PAM: enhances dopamine response at the human D1 receptor; P21728; HEK293 TREx D1 cells, calcium flux, dopamine EC20 potentiation; hit rate 0.036% among 360,000; potentiation, % at 10 µM; in the data active = potentiation above about 30%; also: 0% is about no effect
The depositor's hits bear a star. Rule as the data show it, unless noted: active = activation above about 30%; inactive = the rest.

What do the screens show for `O=C(NCc1cn(-c2ccccc2)nc1-c1ccccc1)c1cccc([N+](=O)[O-])c1`?
D1 antag: -32.6*; TRHR ag: 0.3; TRHR PAM: -6.0; D1 ag: 2.2; D1 PAM: -9.7

How did COc1cc(CNCc2ccccc2)cc(Cl)c1OC do in these assays?
D1 antag: -1.4; TRHR ag: -0.5; TRHR PAM: 3.2; D1 ag: 5.3; D1 PAM: -9.7

Results for NC1=NC2(CCN(Cc3ccccc3)CC2)n2c(nc3ccccc32)N1 ?
D1 antag: -43.2*; TRHR ag: 0.6; TRHR PAM: 3.4; D1 ag: 0.8; D1 PAM: -10.2

What do the screens show for `CCOc1ccc(C(=O)c2oc3ccccc3c2NC(=O)c2cc(=O)c3ccc(C)cc3o2)cc1`?
D1 antag: 7.8; TRHR ag: -0.6; TRHR PAM: -8.6; D1 ag: 2.4; D1 PAM: -1.6

Results for O=C1CCc2cc(S(=O)(=O)Nc3ccccc3F)ccc2N1 ?
D1 antag: -41.8*; TRHR ag: -0.4; TRHR PAM: -4.8; D1 ag: 1.7; D1 PAM: 4.2

Results for Fc1ccccc1N1CCN(C2CCN(Cc3c[nH]c4ccccc34)CC2)CC1 ?
D1 antag: -7.0; TRHR ag: -1.4; TRHR PAM: 2.6; D1 ag: 46.5*; D1 PAM: -7.3

How did CCc1cccc(NC(=O)CCS(=O)(=O)c2ccc3c(c2)NC(=O)CO3)c1 do in these assays?
D1 antag: 6.6; TRHR ag: 0.6; TRHR PAM: -1.3; D1 ag: 1.4; D1 PAM: -0.2

How did CCOC(=O)N1CCC(NC(=O)C2CCCN(Cc3nc(-c4ccc(CC)cc4)oc3C)C2)CC1 (centres undefined) do in these assays?
D1 antag: -33.8*; TRHR ag: -0.9; TRHR PAM: 10.0; D1 ag: 36.5*; D1 PAM: -4.5

Results for Cc1cc2c(cc1C)NC(c1c(C)n(C)n(-c3ccccc3)c1=O)C1=C(CC(C)(C)CC1=O)N2 (centres undefined) ?
D1 antag: 9.1; TRHR ag: 42.9*; TRHR PAM: 0.6; D1 ag: 81.4*; D1 PAM: -3.9

What do the screens show for `COc1ccc(NC(=O)C2=CC(c3ccc(C)cc3)=NS(=O)(=O)N2C)cc1`?
D1 antag: -32.8*; TRHR ag: -0.6; TRHR PAM: -1.7; D1 ag: 18.0; D1 PAM: -0.2

How did Cc1cc(C(=O)N2CCCC(N3CCN(c4cccc(Cl)c4)CC3)C2)n(C)n1 (centres undefined) do in these assays?
D1 antag: 14.8; TRHR ag: 0.0; TRHR PAM: -0.2; D1 ag: 6.1; D1 PAM: -4.1

Results for COc1ccc(N2CCOCC2)c(NC(=O)c2ccc3c(c2)OCO3)c1 ?
D1 antag: 1.9; TRHR ag: 0.0; TRHR PAM: 37.8*; D1 ag: 2.1; D1 PAM: -0.6

What do the screens show for `N#Cc1ccsc1NC(=O)c1ccc(Cl)c([N+](=O)[O-])c1`?
D1 antag: -37.8*; TRHR ag: 11.8; TRHR PAM: 1.1; D1 ag: 39.2*; D1 PAM: -1.4

What do the screens show for `Cc1nc2ccccc2n1-c1ccccc1`?
D1 antag: -25.1; TRHR ag: -0.1; TRHR PAM: 0.0; D1 ag: 2.4; D1 PAM: -5.5

How did CN(CCc1cn[nH]c1)C(=O)CC1C(=O)NCCN1Cc1ccccc1C(F)(F)F (centres undefined) do in these assays?
D1 antag: -40.1*; TRHR ag: -0.1; TRHR PAM: -2.8; D1 ag: 3.1; D1 PAM: -0.3

Results for CN(c1ccc(C(=O)N2CCCCC2)cc1)S(=O)(=O)c1ccccc1 ?
D1 antag: -35.7*; TRHR ag: 0.3; TRHR PAM: 11.6; D1 ag: 17.2; D1 PAM: 4.3

What do the screens show for `Cc1ccc(NC(=O)CN2C(=O)COc3ccc(S(=O)(=O)NC4CCCC4)cc32)cc1N(C)C`?
D1 antag: -1.5; TRHR ag: -0.2; TRHR PAM: 4.2; D1 ag: -0.6; D1 PAM: 3.8

What do the screens show for `NS(=O)(=O)c1ccc(CCNC(=O)c2cccc([N+](=O)[O-])c2)cc1`?
D1 antag: 4.7; TRHR ag: 1.6; TRHR PAM: -3.0; D1 ag: 0.7; D1 PAM: -1.6

Results for CCc1cccc(NC(=O)CCc2c(C)nc3c(-c4ccccc4)c(C)nn3c2C)c1 ?
D1 antag: -18.6; TRHR ag: 0.2; TRHR PAM: 2.4; D1 ag: 0.8; D1 PAM: -5.5

How did O=C(Nc1ccc(F)c(Cl)c1)c1ccccc1 do in these assays?
D1 antag: -46.5*; TRHR ag: -1.1; TRHR PAM: 0.4; D1 ag: 21.0; D1 PAM: -7.8

What do the screens show for `Cc1nn(C)c(C)c1NC(=O)COc1ccc(Cl)cc1`?
D1 antag: -33.5*; TRHR ag: -0.1; TRHR PAM: 2.4; D1 ag: 14.3; D1 PAM: 1.1

Results for CCN1C(=NCC(C)C)N[C@@H](c2ccccc2)[C@H](C(=O)OC)[C@H]1C ?
D1 antag: -6.5; TRHR ag: 0.5; TRHR PAM: 4.8; D1 ag: 2.7; D1 PAM: -0.8

What do the screens show for `Cc1nc(-c2ccccc2)sc1C1(C)CC(c2c(Cl)cccc2Cl)=NO1` (centres undefined)?
D1 antag: -4.1; TRHR ag: 0.8; TRHR PAM: 0.3; D1 ag: 6.7; D1 PAM: -5.0

How did COc1ccc(C)cc1Nc1n[n+](-c2ccccc2)c(-c2c(Cl)cccc2Cl)s1 do in these assays?
D1 antag: -25.3; TRHR ag: 0.2; TRHR PAM: -6.2; D1 ag: 32.4*; D1 PAM: -10.6

How did Cn1c2ccsc2c2cnn(Cc3ccc(F)cc3)c(=O)c21 do in these assays?
D1 antag: -6.7; TRHR ag: -0.1; TRHR PAM: 1.9; D1 ag: 0.2; D1 PAM: 1.5

Results for COc1ccccc1C(CNC(=O)CNC(=O)c1ccc(C)c(C)c1)N1CCCC1 (centres undefined) ?
D1 antag: -19.9; TRHR ag: -0.3; TRHR PAM: 1.2; D1 ag: 3.8

What do the screens show for `CCOC(=O)/C(=C/C=C1\Sc2ccccc2N1CC)C(C)=O`?
D1 antag: 2.3; TRHR ag: 80.1*; TRHR PAM: 22.3; D1 ag: 218.8*; D1 PAM: -0.1

Results for COC(=O)Cc1ccc(NC(=S)N2CCN(c3cccc(O)c3)CC2)cc1 ?
D1 antag: -37.9*; TRHR ag: 1.4; TRHR PAM: -4.4; D1 ag: 12.9; D1 PAM: -17.0

Results for Cc1cccnc1N(C(=O)Nc1cccc(Cl)c1)C1=NCC(C)(C)S1 ?
D1 antag: -31.2*; TRHR ag: -0.1; TRHR PAM: -3.8; D1 ag: 1.0; D1 PAM: -1.6

How did Cc1ccc(C(=O)NCC(c2ccc3c(c2)OCO3)N2CCOCC2)cc1 (centres undefined) do in these assays?
D1 antag: 0.5; TRHR ag: -0.5; TRHR PAM: -4.2; D1 ag: -0.5; D1 PAM: -4.0
